# Compound activity (PubChem)
# Shown is part of a subset that was picked to be rich in hits.
# AMA1 RON2 block – qHTS for Inhibitors of AMA1-RON; Towards Development of Antimalarial Drug Lead: Primary Screen. Plasmodium falciparum AMA1 (3D7) - RON2 peptide interaction. AlphaScreen AMA1-biotinylated RON2 peptide binding. Potency, µM (doses to about 58.2 µM), for inactives: at the top dose activity change, negative = inhibition, usual class: inhibitors. 360,000 tested, 0.2% active; active = well fitted inhibition curve with a large enough effect; inconclusive = small, poorly fitted or top-dose-only effect; inactive = no such curve, though single readings can be large or run the other way;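 also: potency is read from the fitted curve at half-maximal effect; 0% = vehicle wells and -100% = peptide control; nearly all actives have a fitted effect of over 45% in size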
#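 AMA1 (3D7) with his tag at 25 nM final met compounds first, then biotinylated RON2 peptide at 25 nM; detection used donor plus acceptor beads, 10 µg/mL apiece, read by AlphaScreen after 30 min at room temperature.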
# Shiga inhibitor – A qHTS for Small Molecule Inhibitors of Shiga Toxin; Vero cells, Shiga toxin protein synthesis inhibition reporter; inhibition, % at 38.7 µM; 290,000 tested, 9.2% active; in the data active = inhibition mostly above about 28%, no sharp cut-off; inactive = mostly below about 43%; also: 0% is about no effect
# Lassa entry inh – qHTS for Inhibitors of binding or entry into cells for Lassa Virus. Lassa virus pseudotype entry inhibition, cell reporter. Potency, µM (top dose mostly 37.9 µM), without a hit: at the top dose activity change, negative = inhibition, most hits filed as inhibitors. 300,000 tested, 1.2% active. AID 540256, 2011; calls by dose curve; tested in HEK293 cells; also: potency is read from the fitted curve at half-maximal effect; % is scaled to controls: 0 for no effect and ±100 for the full control effect; nearly all actives have a fitted effect of over 50% in size
# CHX counter – Cycloheximide Counterscreen for Small Molecule Inhibitors of Shiga Toxin | AID 2314, 2010 | max response, % | 300,000 tested, 12% active | cell reporter, cycloheximide protein synthesis inhibition counterscreen; in the data active = max response mostly above about 13%, no sharp cut-off; inactive = mostly below about 14%; also: read at 38.3 µM for the half of the compounds with a filed dose; 0% is about no effect
# Marburg entry inh – qHTS for inhibitors of binding or entry into cells for Marburg Virus | 300,000 tested, 1.8% active | Potency, µM (doses to about 37.8 µM), for the others: at the highest dose activity change, negative = inhibition, usual class: inhibitors | Marburg virus pseudotyped entry inhibition, cell reporter; calls by dose curve; tested in HEK293 cells; also: potency is read from the fitted curve at half-maximal effect; % is scaled to controls: 0 for no effect and ±100 for the full control effect
# Numbers without * were called inactive; ? = inconclusive; · = not tested or not shown; [ ] = another dose, or the depositor's remark.
SMILES,AMA1 RON2 block,Shiga inhibitor,Lassa entry inh,CHX counter,Marburg entry inh
CCOc1ccc(CCNC(=O)Cn2c(-c3cccs3)cc3cc(F)ccc32)cc1OCC,·,·,11µM*,·,?
COc1cc(OC)cc(-c2nc(-c3cccc(C)c3)no2)c1,·,·,12%[46.1 µM],·,?
O=C(COC(=O)C1CC2C=CC1C2)NCCc1ccccc1 (stereo not given),-14%,25,12%,20*,18%[46.1 µM]
COc1ccc(Oc2ncnc3sccc23)cc1,15%,66*,?,42*,-6%[46.1 µM]
CN(C)c1nc(N)nc(-c2nc3ccccc3s2)n1,20%,101*,17%,39*,?
COc1ccccc1N1CCN(S(=O)(=O)CCNC(=O)Cc2ccc(Cl)cc2)CC1,·,·,-13%[46.1 µM],·,·
CCOC(=O)c1c(C)oc2c1C(=O)c1ccccc1C2=O,-11%,50*,?,30*,?
Cc1ccc(Oc2cnc3ccccc3n2)cc1,-4%,103*,?,58*,20%
COc1ccc(/C=N/OCC(=O)NCC(C)C)c(OC)c1,-2%,-4,-14%[46.1 µM],-1,12%[46.1 µM]
c1ccc(-n2nnc(-c3cccnc3)n2)cc1,6%,44*,·,41*,·
CCCCNS(=O)(=O)NC(=O)C1=C(N2CCCC2)COC1=O,6%,·,·,·,·
Cc1ccc(-c2nnn(CC(=O)O)n2)cc1,-4%,2,-17%,-3,8%[46.1 µM]
COc1ccc2cc3c(N)c(C(=O)NCc4ccco4)sc3nc2c1,-23%,42*,-26%,11,?
Cc1nc2ccccn2c1C(=O)/C=C/c1ccc(F)cc1,-4%,95*,?,54*,-28%
Nc1ncnc2occ(-c3ccc(NC(=O)Nc4cc(C(F)(F)F)ccc4F)cc3)c12,·,·,16µM*,·,·
COc1cc(C=CC(=O)c2cc(OC)c(OC)c(OC)c2)cc(OC)c1OC,2%,·,7.9µM*,·,?
Cc1ccn2cc(C(=O)Nc3ccccc3N3CCOCC3)nc2c1,9%,4,4%,7,-6%
COc1ccc(OC)c(NC(=O)[C@@]2(CC(=O)O)CC(/C=C/c3ccccc3)=NO2)c1,-17%,1,26%[46.1 µM],-3,28%[46.1 µM]
COc1cc(NC(=S)NCCc2ccc(S(N)(=O)=O)cc2)c(OC)cc1Cl,4%,12,·,-5,·
COc1ccc(Nc2nc(Cl)nc(Nc3ccc(OC)cc3OC)n2)c(OC)c1,-22%,-2,-26%,-4,?
Cc1cccc(NC(=O)c2sc3nc4c(cc3c2N)CCCCCC4)c1C,·,·,-28%[46.1 µM],·,?
CN(Cc1ccccc1Cl)C(=O)c1cc2ccccc2o1,10%,39*,?,31*,8%[46.1 µM]
COc1ccc(Nc2nc(-c3sc(C)nc3C)cs2)c(OC)c1,?,13,·,8.8*,·
COc1ccccc1CNC(=O)N1CCN(c2ccccc2Cl)CC1,-15%,-8,7%,1,-22%
Cc1ccc(-c2cc(Cc3ccccc3)c(=O)[nH]n2)cc1,-18%,34,2.5µM*,11,1%
SMILES,AMA1 RON2 block,Shiga inhibitor,Lassa entry inh,CHX counter,Marburg entry inh
O=C(NCCOCCn1c(=O)oc2ccccc21)Nc1ccc(F)cc1F,·,·,-7%[46.1 µM],·,0%[46.1 µM]
COC(=O)c1c(NC(=O)C(=O)N2CCCC2)sc2c1CC(C)(C)OC2,34%,-1,13%[46.1 µM],6,12%[46.1 µM]
Cc1cc(=O)n2[nH]c(N)c(N=Nc3ccccc3F)c2n1,3%[2.32 µM],-3,1%,0,?
COc1cc2c(cc1OC)C(c1ccc(F)cc1)N(c1ccc(F)cc1)C(=O)C2 (stereo not given),·,·,-16%[46.1 µM],·,-17%[46.1 µM]
CC(=O)c1ccc(Sc2ccccc2)cc1,9%,13,0%,19,1%
CCn1ccnc1CN(C)Cc1nc(-c2ccccc2)no1,31%,55*,8%[46.1 µM],35*,?
COc1ccc(Cn2c(=O)sc3ccccc32)cc1,1%,-1,21%,1,16%
OCCC1CN(Cc2cn[nH]c2C2CCCCC2)CCN1C1CCCCC1 (stereo not given),5%,-18,-2%,-4,-8%[46.1 µM]
CC(C)(C)Nc1nc(Cl)nc(Nc2ccccc2)n1,0%,88*,?,56*,?
O=C(CN1CCN(c2ccccn2)CC1)Nc1ccc(F)cc1F,0%,50*,·,20*,·
COc1cccc(NC(=O)CSC2=C(C#N)C(c3ccco3)C3=C(CCCC3=O)N2)c1 (stereo not given),-1%,92*,13µM*,36*,-7%
COc1ccccc1N1CCN(C(=O)CCNS(=O)(=O)c2cc(Br)cnc2N)CC1,0%,-3,?,-4,-30%[46.1 µM]
CCc1nonc1NC(=O)c1oc2ccc(F)cc2c1C,-1%,31,?,18*,14%[46.1 µM]
CC(=O)OCC1=C(C(=O)O)N2C(=O)[C@@H](NC(=O)CCC[C@@H](N)C(=O)O)[C@H]2SC1,·,·,0%,·,-7%
O=C(Cn1cc2c(n1)CCCCC2)N1CCCCC1,-5%,38,0%,18*,?
COc1ccc(/C=N/OCC(=O)N2CCCC2)c(OC)c1,-11%,30,?,17*,?
O=C(O)CCC(=O)Nc1cccc(-c2nc3ccccc3o2)c1,0%,5,-3%,0,?
COc1ccc(-c2cnnc(N/N=C/c3ccc(O)c(OC)c3)n2)cc1,-11%[2.32 µM],-1,5.8µM*,20*,?
C=CCNc1oc(-c2ccc(OC)cc2)nc1C#N,-1%,78*,?,43*,-21%
Cn1c(CN2CCOCC2)nc2cc(NC(=O)c3ccccc3Cl)ccc21,14%,-3,29%,-3,6%
CC(C)CNc1nc(NC(C)(C)C)nc(Oc2ccc(=O)n(-c3ccccc3)n2)n1,·,·,-9%[46.1 µM],·,-29%[46.1 µM]
C=Cc1c(C)/c2[n-]/c1=C\c1[n-]c(c(CC)c1C)/C=c1\[n-]c3c(c1C)C(=O)C(C(=O)[O-])C=3c1[n-]c(c(C)c1CCC(=O)[O-])\C=2.[Cu].[Na+].[Na+] (stereo not given),·,·,?,·,31µM*
Cc1ccc([C@@H]2CC=C(C(=O)O)[C@H](c3ccc(Cl)cc3)N2S(=O)(=O)c2ccccc2C)cc1,4%,·,·,·,·
Cc1ccccc1COc1ccc(/C(O)=C2\C(=O)C(=O)N(CCCn3ccnc3)[C@H]2c2ccco2)cc1,·,·,·,·,21%
O=c1sc2ccccc2n1Cc1ccccc1,-16%,-9,?,4,7%[46.1 µM]
Cc1ccc(/C=N/NC(=O)c2csc3c2CCCC3)cc1,-5%,101*,?,27*,?
O=C(NCc1ccco1)c1ccc2c(c1)OCCO2,5%,26*,?,24*,37%[46.1 µM]
COc1cc2cc(CN(Cc3cccs3)C(=S)Nc3ccc(C)cc3)c(=O)[nH]c2cc1OC,-2%,8,4.6µM*,1,?
Cc1nc2ccccc2nc1OCc1ccccc1,12%,25,4%,18*,-5%
CCOC(=O)C(O)(c1ccc(N(CC)C(=O)OC)cc1)C(F)(F)F (stereo not given),0%,-11,?,-1,-8%
